The list is not random: actives were taken first. Their share in the collection is about 4%.
tim10-1 inh – growth inhibitors of tim10-1 mutant yeast. S. cerevisiae tim10-1 ts strain growth, BacTiter-Glo, 24 h. inhibition, % at 20 µM. hit rate 2.2% among 330,000. AID 463190;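 active = inhibition of at least 40%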;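 also: mutant grown at 25 °C; 0% = DMSO wells with yeast and 100% = wells holding no yeast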
tim23-1 inh – tim23-1 yeast growth inhibition. S. cerevisiae tim23-1 growth, BacTiter-Glo luminescence, 24 h. inhibition, % at 20 µM. hit rate 1.3% among 330,000. AID 463212;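 active = growth inhibition of the mutant yeast at or above 50%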;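 also: temperature-sensitive mutant grown at 25 °C; plate controls were DMSO-treated mutant yeast for no effect and medium wells lacking yeast for full effect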
NALP1 yeast inh – NALP1 inhibition; hit rate 0.61% among 280,000; AID 2071; S. cerevisiae NALP1/ASC/caspase-1 growth, X-gal OD620, 72 h; inhibition, % at 10 µM; in the data active = inhibition mostly above about 24%, no sharp cut-off; inactive = mostly below about 32%
TIM10 inh – inhibits growth of TIM10 yeast strain; S. cerevisiae TIM10 strain growth, BacTiter-Glo luminescence, 24 h; inhibition, % at 10 µM; hit rate 1.4% among 330,000; AID 463195;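 active = inhibition of 40% or more at the single tested concentration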;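 also: wild-type TIM10 isogenic control strain grown at permissive 25 °C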
NALP3 yeast inh – inhibitors of NALP3 inflammasome in yeast | AID 2825 | inhibition, % at 10 µM | Yeast reconstituted NLRP3/ASC/caspase-1, beta-gal luminescence, 24 h | hit rate 0.39% among 330,000;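 active = inhibition of 50% or more; inactive = inhibition below 50%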;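 also: plate controls were induced DMSO wells for no effect and uninduced yeast grown without galactose for full effect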
NALP3 yeast conf – confirmation of NALP3 inhibitors in yeast; inhibition, % at 10 µM; shares compounds with NALP3 yeast inh; yeast expressing human NALP3, luminescence; hit rate 81% among 1,300; in the data active = inhibition above about 48%
Casp1-ASC yeast – counter-screen for NALP3 inhibitors: yeast caspase-1-ASC. shares compounds with NALP3 yeast inh. yeast expressing Caspase-1-ASC, luminescence counter screen. inhibition, % at 10 µM. hit rate 66% among 1,000
NALP3 yeast rt – confirmation retest of NALP3 inhibitors in yeast; inhibition, % at 10 µM; AID 488794; shares compounds with NALP3 yeast inh; yeast expressing human NALP3, luminescence read-out; hit rate 53% among 1,000
* marks the source's active call; other numbers are inactive results; . = no result given. Rule as the data show it, unless noted: active = inhibition above about 50%; inactive = the rest.

SMILES	tim10-1 inh	tim23-1 inh	NALP1 yeast inh	TIM10 inh	NALP3 yeast inh	NALP3 yeast conf	Casp1-ASC yeast	NALP3 yeast rt
Fc1cccc(-c2n[nH]c(=S)n2-c2ccccc2)c1	-8	8	-17	-15	21	.	.	.
CC(C)=CCc1c(O)cc2oc3c(CC=C(C)C)c(O)c(O)c(CC=C(C)C)c3c(=O)c2c1O	13	15	-7	-4	56*	74*	51*	47
CCOc1ccc(C(=O)CCc2nc3ccccc3s2)cc1	-3	25	9	21	67*	67*	65*	60*
O=C(NCCCCc1ccccc1)c1cccc(Br)c1	-19	5	24	-16	53*	69*	57*	40
CC1CCc2c(nc3sc4c(c3c2N)CCCC4)C1 (centres undefined)	22	37	42*	31	54*	77*	67*	58*
Cc1nnc(NC(=O)c2ccccc2Oc2ccccc2)s1	19	29	-15	25	25	.	.	.
Cc1[nH]c(-c2ccc(F)cc2)cc1C(=O)N1CCN(c2ccccc2)CC1	37	41	0	25	10	.	.	.
O=C(CCl)N(c1ccccc1)c1c[nH]c2ccccc12	23	24	6	20	0	.	.	.
COCCNC(=O)CC(=O)N/N=C/c1ccc(C(=O)OC)cc1	4	4	5	2	9	.	.	.
CCc1ccc(C(=O)C(C)OC(=O)C2COc3ccccc3O2)cc1 (centres undefined)	22	19	22	20	-3	.	.	.
O=C(NC1=NCCS1)c1cc(-c2cccnc2)nc2ccccc12	18	15	8	21	6	.	.	.
Cc1ccc(NC(=O)NNC(=O)c2ccc3c(c2)NC(=O)C(C)(C)O3)cc1	5	8	14	-5	23	.	.	.
CC(Sc1nc(C(F)(F)F)nc2ccccc12)C(=O)NC1CCCC1 (centres undefined)	8	13	.	-12	52*	36	.	.
CCOc1ccc(NS(=O)(=O)c2ccc(C(=O)N3CCN(C(C)=O)CC3)cc2)cc1	-6	1	-3	-3	0	.	.	.
CN(C)C(CNC(=O)c1ccc(NS(=O)(=O)c2ccc3[nH]c(=O)[nH]c3c2)cc1)c1ccccc1 (centres undefined)	-18	-8	.	7	6	.	.	.
COc1cccc(CNC(=O)C2CCN(S(=O)(=O)c3ccc4c(c3)CC(C)N4C(=O)C3CC3)CC2)c1 (centres undefined)	11	16	4	8	9	.	.	.
O=C(O)CSc1nc2ccc(C(=O)c3ccccc3)cc2[nH]1	10	4	16	4	20	.	.	.
COC(=O)CNc1cc(S(=O)(=O)N2CCCCC2)ccc1Oc1cccc(C)c1	36	22	-8	-6	12	.	.	.
Cc1ccnc2nc(C(=O)OCC(=O)N(CC(C)C)C3CCS(=O)(=O)C3)nn12 (centres undefined)	-8	-5	.	-4	6	.	.	.
CCn1ncc(S(=O)(=O)Nc2cc(Cl)ccc2C)c1C	15	22	5	5	14	.	.	.
CCSc1nnc(NC(=O)c2ccccc2C)s1	12	41	6	17	57*	48	.	.
c1ccc(-c2ccc(-c3ccccn3)s2)nc1	6	49	21	7	52*	56*	50	24
C(=C\c1nc2ccccc2[nH]1)/c1ccccc1	30	43	-6	31	61*	84*	60*	57*
Cn1nc(C(F)(F)F)c2cc(C(=O)Nc3ccc(F)cc3F)sc21	-6	-11	26	1	19	.	.	.
COc1cc2ccccc2cc1C(=O)N1CCN(c2ccccn2)CC1	7	32	30	4	52*	87*	62*	76*
SMILES	tim10-1 inh	tim23-1 inh	NALP1 yeast inh	TIM10 inh	NALP3 yeast inh	NALP3 yeast conf	Casp1-ASC yeast	NALP3 yeast rt
O=C1/C(=C/c2ccc(N3CCOCC3)o2)SC(=Nc2ccccc2)N1CCc1c[nH]c2ccccc12	5	28	8	12	68*	77*	.	.
CC(=O)N(/N=C1\Sc2ccccc2C1=O)c1cccc(C)c1	20	35	17	3	54*	64*	30	30
Cc1c(C=O)c2ccccn2c1C(=O)c1ccc(F)cc1	-10	35	8	-8	59*	72*	60*	54*
CCOc1ccc(S(=O)(=O)Nc2ccc(Cl)cn2)c(C)c1C	-13	6	12	-9	60*	77*	64*	50
COC(=O)Nc1ccc(SCC(=O)c2cccc([N+](=O)[O-])c2)cc1	7	23	24	1	54*	63*	58*	41
Cc1ccccc1NC(=O)CCC(=O)N/N=C/c1ccncc1	-16	5	.	-29	-1	.	.	.
O=C1c2cccc3c(Nc4ccccc4Cl)c([N+](=O)[O-])cc(c23)C(=O)N1CCO	1	42	16	-15	54*	71*	56*	56*
CC1CCc2nc3sc4c(c3c(N)c2C1)CCCC4 (centres undefined)	7	32	74*	20	59*	-22	.	.
Cc1ccc(C2CC(=O)C=C(Nc3ccc(Cl)cc3)C2)cc1 (centres undefined)	20	21	18	25	8	.	.	.
Cc1cc(S(=O)(=O)N2CCOCC2)ccc1OCC(=O)NCCN1CCOCC1	1	-4	6	12	0	.	.	.
COc1ccc(/C=C/C(=O)NC(=S)NCC2CCCO2)cc1 (centres undefined)	25	1	1	0	1	.	.	.
CCC(C(=O)OC)n1cnc2scc(-c3ccc(C)c(C)c3)c2c1=O (centres undefined)	25	41	100*	22	97*	99*	99*	98*
C=C(CC[C@@H](O)C(C)(C)O)[C@H]1CC[C@]2(C)[C@@H]1CCC1[C@@]3(C)CC[C@H](O)C(C)(C)C3CC[C@]12C (some centres undefined)	-5	11	.	0	58*	50	46	33
CC(=O)n1cc([C@@H]2C=C(C(=O)NCc3ccccc3)O[C@H](OCCCCO)C2)c2ccccc21	5	26	-12	5	89*	40	5	23
CCOC(=O)C1CCN(C(=O)c2ccc(C)o2)CC1	12	18	.	-6	26	.	.	.
CCOC(=O)c1ccc2c(c1)NCc1cccc(OC)c1O2	17	22	19	3	54*	63*	46	42
C[C@@]12CCC3[C@@](CCC4[C@@]3(C)CCC[C@@]4(C)C(=O)NCc3ccccc3)(CC1=O)C2 (some centres undefined)	-17	25	.	-25	52*	54*	47	45
CC1CN(c2nc(N(C)c3ccccc3)nc(N)c2[N+](=O)[O-])CC(C)O1 (centres undefined)	28	38	8	-5	53*	44	40	44
CNc1oc(-c2ccco2)nc1C#N	-8	1	4	-13	5	.	.	.
CCN(CC)S(=O)(=O)c1ccc(N2CCCC2)c(NC(=O)CC(C)(C)C)c1	14	18	19	-17	-1	.	.	.
COC(=O)c1ccc(-c2nc3ccccc3[nH]2)cc1	-82	11	46	-9	63*	38	.	.
Cc1cccnc1Nc1nc(-c2ccccn2)cs1	-30	10	12	34	74*	84*	97*	92*
CCOC(=O)c1c(NC(C)=O)sc2c(O)c(Br)cc(Br)c12	.	.	23	.	.	.	.	.

Compound activity as filed in PubChem.
